Test results: PubChem BioAssay (NCATS)
Results filed as inconclusive are left out. The source made the active and inactive calls. The call rests on the fitted dose curve; in most records, active means well fitted curve in the direction sought with a large enough effect; inconclusive means small, poorly fitted or top-dose-only effect, or another doubt; inactive means no such curve, though single readings can be large; an effect the other way counts as inactive or inconclusive.

Tests used:
[1] = Cellular Toxicity (caspase-3) Mesangial (AID 660); conditions: mesangial cells, normalized: DMSO 0%, 100 µM tamoxifen 100%; at 91.7 µM (top of the series);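 further: combined caspase 3 and 7 activity read by Caspase-Glo luminescence; cells exposed to compound for 16 h before the caspase read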
How it was run: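 Concentration-response qHTS: compound-induced rise in caspase 3/7 luminescence in human mesangial cells after 16 h, normalized to DMSO and 100 uM tamoxifen controls.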

[2] = Cellular Toxicity (caspase-3) SK-N-SH (AID 661);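 further: cells exposed to compound for 16 hours; 0% = DMSO basal and 100% = 10 µM staurosporine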
How it was run: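 Caspase 3/7 activation is measured as a luminescence increase from aminoluciferin released by substrate cleavage in SK-N-SH cells after 16 hr compound treatment; values are AC50 from concentration-response curves.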

[3] = Cellular Toxicity (caspase-3) H-4-II-E (AID 663); conditions: H-4-II-E rat hepatoma, scaled: DMSO 0%, 100 µM tamoxifen 100%; at 92.2 µM (top of the series);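 further: cells exposed to compound for 16 hr before readout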
How it was run: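 Luminescence from caspase-cleaved aminoluciferin substrate, read 20 min after reagent addition, reports caspase 3/7 activation in rat H-4-II-E cells after 16 hr compound exposure. Normalized to DMSO (basal) and 100 uM tamoxifen (100%); AC50 from Hill fits.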

[4] = Cellular Toxicity (caspase-3) Hek293 (AID 664); conditions: HEK293 caspase-3 activation, DMSO = 0%, 100 µM tamoxifen = 100%; at 92.2 µM (top of the series);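 further: cells exposed to compound for 16 h at 37 °C before readout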
How it was run: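 Activation of caspase-3/7 is measured as increased luminescence from cleaved peptide-aminoluciferin substrate in HEK293 cells treated 16 hours at 37 °C. AC50 values come from Hill-equation fits of concentration-response data.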

[5] = Cellular Toxicity (caspase-3) N2a (AID 665);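 further: compound exposure lasted 16 h at 37 °C before readout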
How it was run: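 Plated mouse neuroblastoma N2a cells received titrated compounds for 16 h in complete medium. Caspase activity was then detected with a peptide-aminoluciferin luminescent reagent.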

[6] = Cellular Toxicity (caspase-3) NIH 3T3 (AID 666);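 further: 0% = DMSO basal and 100% = 100 µM tamoxifen stimulation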
How it was run: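 Concentration-response qHTS in NIH 3T3 mouse fibroblasts scores caspase-3/7 activation as rising luminescence after 16 hr compound exposure. Signals are scaled between DMSO-only and 100 uM tamoxifen.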

[7] = Cellular Toxicity (caspase-3) Renal Proximal Tubule (AID 667); conditions: Potency: caspase-3 activation;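 further: cells exposed to compound for 16 hours at 37 °C before detection; 0% = DMSO basal and 100% = 10 µM staurosporine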
How it was run: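 Luminescent caspase 3/7 signal from peptide-aminoluciferin cleavage measures apoptosis in freshly isolated rat kidney proximal tubule cells after 16 h compound exposure. Concentration-response data are normalized to DMSO and 10 uM staurosporine, and AC50 values come from Hill equation fits.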

[8] = biological target: Cytochrome P450 3A4 (Homo sapiens) (UniProt P08684); experiment: qHTS Assay for Inhibitors and Substrates of Cytochrome P450 3A4 (AID 884); further: on the % scale 0 is the no-effect control and ±100 the full control effect; nearly all actives have a fitted effect of over 50% in size
Chain of Cytochrome P450 3A4 (Homo sapiens) (P08684 whole entry, looked up): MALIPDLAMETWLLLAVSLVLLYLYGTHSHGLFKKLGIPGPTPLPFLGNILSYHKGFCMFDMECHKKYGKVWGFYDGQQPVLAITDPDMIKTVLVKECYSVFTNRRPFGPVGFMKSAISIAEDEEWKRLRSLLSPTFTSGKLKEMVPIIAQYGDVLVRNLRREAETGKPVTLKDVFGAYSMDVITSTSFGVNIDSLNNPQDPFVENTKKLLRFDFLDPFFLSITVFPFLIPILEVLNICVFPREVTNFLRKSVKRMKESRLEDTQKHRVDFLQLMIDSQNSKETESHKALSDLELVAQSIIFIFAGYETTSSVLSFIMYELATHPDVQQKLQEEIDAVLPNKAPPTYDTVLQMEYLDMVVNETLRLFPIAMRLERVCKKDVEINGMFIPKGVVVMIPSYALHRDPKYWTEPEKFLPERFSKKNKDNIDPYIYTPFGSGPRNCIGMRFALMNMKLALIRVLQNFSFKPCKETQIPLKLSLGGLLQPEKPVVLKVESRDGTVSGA
How it was run: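 20 nM human CYP3A4 with 25 uM Luciferin-PPXE (at KM) in 200 mM KPO4, preincubated 10 min with compound; NADPH regeneration started a 60 min RT reaction. Luciferin detected by luminescence, normalized to 57 uM ketoconazole as full inhibition.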

[9] = Cell Viability - LYMP2-001 (AID 921);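 further: 0% = DMSO only and full inhibition = tetraoctylammonium bromide control wells; nearly all actives have a fitted effect of over 70% in size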
How it was run: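 CellTiter-Glo luminescence (intracellular ATP) after 24 hr compound exposure at 37 C, 2500 lymphoblastoid cells/well in complete medium. AC50 fitted with standard Hill equation; tetraoctylammonium bromide positive control.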

[10] = MultiTox-Fluor Cytotoxicity Assay - LYMP1-001 - Dead Cells (AID 946);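 further: 0% = DMSO and 100% = tetraoctylammonium bromide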
How it was run: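 AC50 from Hill fit of concentration-response; data normalized to DMSO (basal) and 15 uM tetraoctylammonium bromide (100%). LYMP1-001 lymphoblastoid cells, 2500/well, 16 hr compound at 37 C; dead-cell protease fluorescence, Ex/Em 485/520.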

[11] = MultiTox-Fluor Cytotoxicity Assay - LYMP1-001 - Live Cells (AID 947);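 further: 0% = DMSO only and full inhibition = tetraoctylammonium bromide control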
[12] = Cell Viability - LYMP1-002 - Assay at 16 hr (AID 948);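 further: 0% = DMSO alone and full effect = 92 µM tetraoctylammonium bromide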
How it was run: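 LYMP1-002 human lymphoblastoid cells, 2500/well; 5 hr 37 C; cpd 16 hr 37 C; CellTiter-Glo 30 min RT; luminescence (ATP). Concentration-response, Hill-fit AC50. Pos ctrl tetraoctylammonium bromide.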

[13] = MultiTox-Fluor Cytotoxicity Assay - LYMP1-002 - Live Cells (AID 955);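 further: cells exposed to compound for 16 hours; on the % scale 0 is the no-effect control and ±100 the full control effect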
How it was run: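 Cytotoxicity in the human lymphoblastoid line LYMP1-002 is measured as loss of live-cell protease activity after 16 h treatment in complete culture medium. AC50 is derived from Hill-equation fits of qHTS concentration-response data.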

[14] = MultiTox-Fluor Cytotoxicity Assay - LYMP1-003 - Dead Cells (AID 961);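 further: cells exposed to compound for 16 h at 37 °C; 0% = DMSO and 100% = tetraoctylammonium bromide; nearly all actives have a fitted effect of over 70% in size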
How it was run: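 Human lymphoblastoid LYMP1-003 cells (2500/well) were treated with compounds for 16 hr at 37 C in complete medium. Dead-cell protease release was read by bis-AAF-R110 fluorescence (Ex/Em 485/520). AC50 came from Hill fits, normalized to DMSO and 15 uM tetraoctylammonium bromide.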

[15] = MultiTox-Fluor Cytotoxicity Assay - LYMP1-003 - Live Cells (AID 962);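 further: cells exposed to compound for 16 hours at 37 °C; 0% = DMSO only and full loss = 92 µM tetraoctylammonium bromide; cytotoxic hits lower the live-cell protease signal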
How it was run: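 Cells plated at 2500 per well and incubated 5 hr; compounds added and incubated 16 hr at 37 C; MultiTox-Fluor reagent added for 60 min at room temperature; fluorescence of liberated AFC measured at 405/510 nm.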

[16] = Cell Viability - LYMP1-003 - Assay at 24 hr (AID 963);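 further: plate controls were DMSO only for no effect and tetraoctylammonium bromide positive control for full effect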
How it was run: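 Acute toxicity in LYMP1-003 lymphoblastoid cells: 24 hr compound treatment at 37 C, ATP measured with CellTiter-Glo after 30 min at room temperature. AC50 derived by fitting the Hill equation to qHTS titrations.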

[17] = Cell Viability - LYMP1-003 - Assay at 40 hr (AID 964); further: on the % scale 0 is the no-effect control and ±100 the full control effect; nearly all actives have a fitted effect of over 60% in size
How it was run: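 This qHTS cytotoxicity screen treats human lymphoblastoid cells (LYMP1-003) with compounds for 40 hr and quantifies cellular ATP via luciferase luminescence.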

[18] = Cell Viability - LYMP2-003 (AID 965);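 further: cells exposed to compounds for 24 h before reading; 0% = DMSO only and full effect = 92 µM tetraoctylammonium bromide; nearly all actives have a fitted effect of over 50% in size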
How it was run: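 CellTiter-Glo luminescence (cellular ATP) after 24 h compound exposure at 37 C in complete medium; 2500 cells/well, 5 h settling beforehand. Concentration-response fitted to standard Hill equation for AC50. Tetraoctylammonium bromide served as positive control.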

[19] = MultiTox-Fluor Cytotoxicity Assay - LYMP1-002 - Dead Cells (AID 960);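 further: cells exposed to compound for 16 h at 37 °C; 0% = DMSO and 100% = tetraoctylammonium bromide; nearly all actives have a fitted effect of over 60% in size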
How it was run: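 Acute cytotoxicity in a human lymphoblastoid line is scored as rising dead-cell protease signal after 16 hr exposure at 37 C, measured fluorometrically (485/520).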

CC(=O)OCCC(C)C
inactive: caspase-3 activation [1] 0.804% | outcome [2] | caspase-3 activation [3] -0.942% | caspase-3 activation [4] -0.0363% | outcome [5] | outcome [6] | Potency [7] | Potency [8] | Potency [9] | outcome [10] | outcome [11] | outcome [12] | outcome [13] | Potency [14] | Potency [15] | Potency [16] | Potency [17] | Potency [18]

OC1CCCC1
inactive: caspase-3 activation [1] -0.56% | outcome [2] | caspase-3 activation [3] 0.647% | caspase-3 activation [4] -1.06% | outcome [5] | outcome [6] | Potency [7] | Potency [8] | Potency [9] | outcome [10] | outcome [11] | outcome [12] | outcome [13] | Potency [14] | Potency [15] | Potency [16] | Potency [17] | Potency [18]

Cc1c(C(=O)O)cccc1[N+](=O)[O-]
inactive: caspase-3 activation [1] -0.447% | outcome [2] | caspase-3 activation [3] -0.261% | caspase-3 activation [4] 1.44% | outcome [5] | outcome [6] | Potency [7] | Potency [8] | Potency [9] | outcome [10] | outcome [11] | outcome [12] | outcome [13] | outcome [19] | Potency [15] | Potency [16] | Potency [17] | Potency [18]

Cc1ccccc1C#N
inactive: caspase-3 activation [1] 0.378% | outcome [2] | caspase-3 activation [3] 1.11% | caspase-3 activation [4] -1.44% | outcome [5] | outcome [6] | Potency [7] | Potency [8] | Potency [9] | outcome [10] | outcome [11] | outcome [12] | outcome [13] | outcome [19] | Potency [15] | Potency [16] | Potency [17] | Potency [18]

CCOc1ccc(NC(C)=O)cc1N
inactive: caspase-3 activation [1] 0.11% | outcome [2] | caspase-3 activation [3] 0.579% | caspase-3 activation [4] -1.58% | outcome [5] | outcome [6] | Potency [7] | Potency [8] | Potency [9] | outcome [10] | outcome [11] | outcome [12] | outcome [13] | Potency [14] | Potency [15] | Potency [16] | Potency [17] | Potency [18]

O=Cc1ccc(C(=O)O)cc1
inactive: caspase-3 activation [1] 0.146% | outcome [2] | caspase-3 activation [3] -0.315% | caspase-3 activation [4] -1.79% | outcome [5] | outcome [6] | Potency [7] | Potency [8] | Potency [9] | outcome [10] | outcome [11] | outcome [12] | outcome [13] | Potency [14] | Potency [15] | Potency [16] | Potency [17] | Potency [18]

CNC(=O)c1ccccc1
inactive: caspase-3 activation [1] 0.192% | outcome [2] | caspase-3 activation [3] -1.03% | caspase-3 activation [4] -0.658% | outcome [5] | outcome [6] | Potency [7] | Potency [8] | Potency [9] | outcome [10] | outcome [11] | outcome [12] | outcome [13] | Potency [14] | Potency [15] | Potency [16] | Potency [17] | Potency [18]

CC(O)CC(C)O (stereo unspecified)
inactive: caspase-3 activation [1] 0.0132% | outcome [2] | caspase-3 activation [3] 1.09% | caspase-3 activation [4] -0.296% | outcome [5] | outcome [6] | Potency [7] | Potency [8] | Potency [9] | outcome [10] | outcome [11] | outcome [12] | outcome [13] | Potency [14] | Potency [15] | Potency [16] | Potency [17] | Potency [18]

COC(=O)CCC(=O)OC
inactive: caspase-3 activation [1] -0.284% | outcome [2] | caspase-3 activation [3] 0.845% | caspase-3 activation [4] -0.32% | outcome [5] | outcome [6] | Potency [7] | Potency [8] | Potency [9] | outcome [10] | outcome [11] | outcome [12] | outcome [13] | Potency [14] | Potency [15] | Potency [16] | Potency [17] | Potency [18]

CCN(Cc1ccccc1)c1ccccc1
inactive: caspase-3 activation [1] -0.109% | outcome [2] | caspase-3 activation [3] 0.0577% | caspase-3 activation [4] -1.67% | outcome [5] | outcome [6] | Potency [7] | Potency [8] | Potency [9] | outcome [10] | outcome [11] | outcome [12] | outcome [13] | Potency [15] | Potency [16] | Potency [17] | Potency [18]

O=CNc1ccccc1
inactive: caspase-3 activation [1] -0.303% | outcome [2] | caspase-3 activation [3] 0.272% | caspase-3 activation [4] 1.41% | outcome [5] | outcome [6] | Potency [7] | Potency [8] | Potency [9] | outcome [10] | outcome [11] | outcome [12] | outcome [13] | Potency [14] | Potency [15] | Potency [16] | Potency [17] | Potency [18]

CC(C)N(C)C
inactive: caspase-3 activation [1] 0.455% | outcome [2] | caspase-3 activation [3] 0.576% | caspase-3 activation [4] 1.04% | outcome [5] | outcome [6] | Potency [7] | Potency [8] | Potency [9] | outcome [10] | outcome [11] | outcome [12] | outcome [13] | Potency [14] | Potency [15] | Potency [16] | Potency [17] | Potency [18]

Cc1ccco1
inactive: caspase-3 activation [1] 0.332% | outcome [2] | caspase-3 activation [3] 1.57% | caspase-3 activation [4] -0.963% | outcome [5] | outcome [6] | Potency [7] | Potency [8] | Potency [9] | outcome [10] | outcome [11] | outcome [12] | outcome [13] | Potency [14] | Potency [15] | Potency [16] | Potency [17] | Potency [18]

c1ccc2n[nH]nc2c1
inactive: caspase-3 activation [1] 0.6% | outcome [2] | caspase-3 activation [3] -0.743% | caspase-3 activation [4] 1.96% | outcome [5] | outcome [6] | Potency [7] | Potency [8] | Potency [9] | outcome [10] | outcome [11] | outcome [12] | outcome [13] | Potency [14] | Potency [15] | Potency [16] | Potency [17]

CC(=O)Nc1ccccc1C
inactive: caspase-3 activation [1] 2.04% | outcome [2] | caspase-3 activation [3] 1.63% | caspase-3 activation [4] 3.57% | outcome [5] | outcome [6] | Potency [7] | Potency [8] | Potency [9] | outcome [10] | outcome [11] | outcome [12] | outcome [13] | Potency [14] | Potency [15] | Potency [16] | Potency [17] | Potency [18]

Cc1ccc([N+](=O)[O-])c(N)c1
inactive: caspase-3 activation [1] -0.782% | outcome [2] | caspase-3 activation [3] -0.384% | caspase-3 activation [4] 0.555% | outcome [5] | outcome [6] | Potency [7] | Potency [8] | Potency [9] | outcome [10] | outcome [11] | outcome [12] | outcome [13] | Potency [14] | Potency [15] | Potency [16] | Potency [17] | Potency [18]

C=C(C)C(=O)OCCCCCCCCCC
inactive: caspase-3 activation [1] -0.0364% | outcome [2] | caspase-3 activation [3] -0.285% | caspase-3 activation [4] 2.37% | outcome [5] | outcome [6] | Potency [7] | Potency [8] | Potency [9] | outcome [10] | outcome [12] | outcome [13] | outcome [19] | Potency [14] | Potency [15] | Potency [16] | Potency [17]

O=C(O)CNC(=O)c1ccc([N+](=O)[O-])cc1
inactive: caspase-3 activation [1] -0.679% | outcome [2] | caspase-3 activation [3] 0.8% | caspase-3 activation [4] -2.43% | outcome [5] | outcome [6] | Potency [7] | Potency [8] | Potency [9] | outcome [10] | outcome [11] | outcome [12] | outcome [13] | outcome [19] | Potency [15] | Potency [16] | Potency [17] | Potency [18]
